Screening data: PubChem, National Center for Advancing Translational Sciences (NCATS)
Tb PFK block – qHTS Assay to Find Inhibitors of T. brucei phosphofructokinase; T. brucei PFK, ADP-Glo luminescence; Potency, µM (top dose mostly 57.5 µM), for the others: at the top dose activity, negative = inhibition, hits mostly inhibitors; actives 0.17% (n = 330,000); AID 485367, 2010;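 also: 0% = uninhibited 1x PFK enzyme wells and -100% = no-enzyme wells; nearly all actives have a fitted effect of over 60% in size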
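Activity is normalized to no-enzyme wells (full inhibition) and 1.25 nM enzyme wells (no inhibition). Reaction: 0.5 mM F6P, 0.1 mM ATP, 45 min RT, ADP-Glo luminescence; concentration-response curves fitted and classed by quality.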
VDR inhibitor – Inhibitors of the vitamin D receptor (VDR): qHTS | Potency, µM, inactives show max response, negative = inhibition, actives largely listed as inhibitors | VDR-SRC2-3 peptide fluorescence polarization, 2 h | actives 0.93% (n = 400,000) | Vitamin D3 receptor (Homo sapiens), P11473; also: % is scaled to controls: 0 for no effect and ±100 for the full control effect
Target sequence (P11473 whole entry, looked up): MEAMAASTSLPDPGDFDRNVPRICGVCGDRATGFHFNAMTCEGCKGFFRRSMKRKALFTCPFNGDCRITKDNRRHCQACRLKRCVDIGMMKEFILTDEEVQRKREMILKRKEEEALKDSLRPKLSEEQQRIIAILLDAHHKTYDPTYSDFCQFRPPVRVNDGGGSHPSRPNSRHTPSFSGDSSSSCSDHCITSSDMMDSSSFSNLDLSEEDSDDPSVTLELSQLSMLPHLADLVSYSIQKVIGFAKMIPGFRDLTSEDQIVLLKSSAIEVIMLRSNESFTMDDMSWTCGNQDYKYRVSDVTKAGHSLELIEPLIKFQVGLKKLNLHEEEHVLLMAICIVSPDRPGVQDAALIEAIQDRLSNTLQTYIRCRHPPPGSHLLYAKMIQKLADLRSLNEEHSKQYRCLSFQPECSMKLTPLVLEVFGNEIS
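FP read-out; VDR + SRC2-3 coactivator peptide; 23 nl compound by pintool; 2 h RT incubation; reagents held at 4 deg C, protected from light.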
BRCA1 expr act – qHTS Assay to Identify Small Molecule Activators of BRCA1 Expression | MCF7-BRCA1-FFLuc reporter, luminescence, 48 h; response scale: scaled: vehicle 0%, 10 µM genistein 100% | Potency, µM (top dose mostly 46.1 µM), inactives show at the highest dose activation, usual class: activators | actives 1.1% (n = 380,000) | AID 624202, 2012; also: nearly all actives have a fitted effect of over 80% in size
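MCF7-BRCA1-FFLuc, 2000 cells/well; 2 h attach, 37 °C/5% CO2; compound 48 h; luciferase substrate 15 min; luminescence end-point. Norm. to genistein 10 microM max activation and DMSO; concentration-response curves fitted.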
PLK1 PBD block – qHTS for Inhibitors of PLK1-PDB (polo-like kinase 1 - polo-box domain): Primary Screen. Potency, µM, inactives show max response, negative = inhibition, most hits filed as inhibitors. AID 720504, 2013. Plk1 PBD binding of FITC phosphopeptide, fluorescence polarization. actives 2.8% (n = 360,000). Serine/threonine-protein kinase PLK1 (Homo sapiens), P53350; also: series mostly up to about 57 µM; % is scaled to controls: 0 for no effect and ±100 for the full control effect; nearly all actives have a fitted effect of over 65% in size
VDR inh confirm – qHTS for Inhibitors of the vitamin D receptor (VDR): Hit Validation in Primary Screen; shares compounds with VDR inhibitor; VDR-coactivator inhibition assay, qHTS confirmation; Potency, µM, most hits filed as inhibitors; actives 89% (n = 840); AID 602199, 2012
VDR FP fluor – qHTS for Inhibitors of the vitamin D receptor (VDR): Hit Validation using a Fluorescein Assay. shares compounds with VDR inhibitor. VDR-coactivator binding, fluorescein fluorescence polarization. Potency, µM (titrated, usually from 57.1 µM), for the others: top-dose activity change, negative = inhibition, most hits filed as inhibitors. actives 48% (n = 840)
VDR bla reporter – qHTS for Inhibitors of the vitamin D receptor (VDR): Hit Validation using a Beta-Lactamase Assay; shares compounds with VDR inhibitor; VDR beta-lactamase reporter cells, FRET ratio; cells co-treated with VDR agonist LG190178; Potency, µM (doses to about 46.1 µM), inactives show top-dose activity change, negative = inhibition, usual class: inhibitors; actives 23% (n = 840); AID 602202, 2012; also: % is scaled to controls: 0 for no effect and ±100 for the full control effect
VDR cytotox – qHTS for Inhibitors of the vitamin D receptor (VDR): Hit Validation using a Cytotoxicity Assay | shares compounds with VDR inhibitor | Potency, µM (doses to about 48.3 µM), without a hit: at the highest dose activity change, negative = cytotoxicity, usual class: cytotoxic | AID 602204, 2012 | cytotoxicity counter-screen, cell viability, qHTS | actives 18% (n = 840);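 also: plate controls were DMSO for no effect and high-concentration cycloheximide for full effect; nearly all actives have a fitted effect of over 75% in size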
Numbers without * were called inactive; ? = inconclusive; . = no result shown; ! = not confirmed by another sample. In the library only some 3.9% were active in any assay of this set; here they are far more common. Calls follow the shape of the dose curve; as a rule, active = well fitted curve in the direction sought with a large enough effect; inconclusive = small, poorly fitted or top-dose-only effect, or another doubt; inactive = no such curve, though single readings can be large; an effect the other way counts as inactive or inconclusive. Potency is read from the fitted curve at half-maximal effect.

SMILES | Tb PFK block | VDR inhibitor | BRCA1 expr act | PLK1 PBD block | VDR inh confirm | VDR FP fluor | VDR bla reporter | VDR cytotox
CC1(C)Cc2ccccc2C2=NNC(=O)C2=N1 | 4% | 11µM* | -91% | -21% | ? | ? | -14% | ?
O=[N+]([O-])c1ccc(S(=O)(=O)c2cccc(C(F)(F)F)c2)nc1 | . | 28µM* | -73% | 2.7µM* | 6.7* | ? | 16µM* | ?
CCCCC/C=C\C\C=C/C=C/C=C/[C@@H](SC[C@H](N)C(=O)NCC(=O)O)[C@@H](O)CCCC(=O)O | . | 5% | . | . | . | . | . | .
Oc1ccc(N=C/C=C/c2cccc(Br)c2)cc1-c1nc2ccccc2s1 | 0% | ? | 42% | ? | 8.9* | 22µM* | 18µM* | ?
O=C1C(=O)c2ccc(-c3ccccc3)cc2-c2ccccc21 | -6% | 3.5µM* | -103% | -19% | 0.67* | ? | 3.3µM* | 2.5µM*
CC(=O)Oc1oc(-c2ccccc2)nc1C=Nc1ccccc1 | -2% | 40µM* | -3% | ? | 11* | 13µM* | 18% | -23%
O=C(O)c1cccc([N+](=O)[O-])c1C(=O)Nc1cccc2ccccc12 | 3% | -11% | -24% | -7% | . | . | . | .
CCc1cc(=O)oc2cc(C)cc(OCC(C)=O)c12 | 3% | -14% | 2% | -8% | . | . | . | .
O=C1NC[C@@H](CCCCN2CCN(CC3CCCCC3)C(=O)C2=O)N(CC2CCCCC2)C1=O | . | . | 22% | 0% | . | . | . | .
O=C(NCc1ccccc1Br)c1cnc2sc(N3CCCCCC3)nn2c1=O | . | 16% | . | . | . | . | . | .
CSc1nnc(NC(=O)c2nc(S(=O)(=O)Cc3ccccc3)ncc2Cl)s1 | -1% | ? | -22% | 30µM* | 10* | 8.9µM* | 5.2µM* | 27µM*
COc1ccc(NC(=O)CCS(=O)(=O)c2nc(-c3cccs3)cc(C(F)(F)F)n2)cc1OC | . | 45µM* | . | . | ? | 25µM* | 4% | 9%
CCC(C)(C)c1nnc(NC(=O)C2CCN(C(=O)c3ccco3)CC2)s1 | ? | 50µM* | -12% | 2.4µM* | 6.7* | ? | -12% | 4%
COc1ccc2nc(S(=O)Cc3ncc(C)c(OC)c3C)[nH]c2c1 (centres undefined) | -10% | 89µM*! | -16% | 24µM* | 2.7* | ? | 41% | 16%
O=C(NC1(O)C(=O)c2ccccc2C1=O)c1c(Cl)cccc1Cl | 19% | ? | 26% | -27% | 4* | 4µM* | 7% | -4%
COc1ccccc1N/N=C1\COC(C)(C)CC1=O | -3% | 13% | 2% | 3% | . | . | . | .
CC1=NOC(=O)/C1=C\c1ccc(-c2ccc(Cl)cc2Cl)o1 | ? | 22µM* | -49% | 0.42µM* | 3.8* | 2.2µM* | ? | ?
S=C(NNc1ccnc2cc(Cl)ccc12)Nc1ccccc1Cl | -5% | ? | -73% | 15µM* | 13* | 10µM* | ? | ?
